Results: the supplement of paper PMC6522484
± gives the standard deviation of the averaged measurements.

Key:
DLD1 [1] = test: cell viability (CellTiter-Glo) relative to plate median (fraction of plate median); higher = more viable cells; settings: 10 µM, treatment time 24 h
Outline: (§1)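 Kinase inhibitor library compounds were added at a final 10 µM for 24 h to colorectal cancer cells in 384-well plates, 24 h after seeding. The cells stably expressed lentiviral TCF/Wnt firefly luciferase reporters. Firefly luciferase and CellTiterGlo luminescence came from parallel plates, and each well was normalised to its plate median (webcellHTS2, additive, untransformed), averaged over two independent replicates.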

HCT116 [2] = test: as above; settings: 10 µM; treatment time 24 h; reporter: TCF4/Wnt
Outline: as §1

SW480 [3] = test: as above; settings: 10 µM; treatment time 24 h; reporter: 7TFP
Outline: as §1

DLD1 [4] = test: TCF/Wnt firefly luciferase reporter signal relative to plate median (fraction of plate median); higher = higher Wnt reporter signal; settings: 10 µM, treatment time 24 h
Outline: as §1

HCT116 [5] = test: as above; settings: 10 µM; treatment time 24 h; reporter: TCF4/Wnt
Outline: as §1

SW480 [6] = test: as above; settings: 10 µM; treatment time 24 h; reporter: 7TFP
Outline: as §1

SMILES	cell viability (DLD1 [1]; reporter: 7TFP)	cell viability (DLD1 [1]; reporter: TCF4/Wnt)	cell viability (HCT116 [2])	cell viability (SW480 [3])	TCF/Wnt firefly luciferase reporter signal (DLD1 [4]; reporter: 7TFP)	TCF/Wnt firefly luciferase reporter signal (DLD1 [4]; reporter: TCF4/Wnt)	TCF/Wnt firefly luciferase reporter signal (HCT116 [5])	TCF/Wnt firefly luciferase reporter signal (SW480 [6])
Nc1nc(N)c2nc(-c3cccc(O)c3)cnc2n1	1.09 ± 0.014	1.08 ± 0.021	0.97 ± 0.018	1.04 ± 0.064	1.4 ± 0.26	1.15 ± 0.085	1.33 ± 0.31	1.34 ± 0.042
COc1cc(N2CCC(N3CCN(C)CC3)CC2)ccc1Nc1ncc(Cl)c(Nc2ccccc2S(=O)(=O)C(C)C)n1	0.799 ± 0.069	0.884 ± 0.0071	0.733 ± 0.057	0.923 ± 0.054	0.909 ± 0.21	1.14 ± 0.035	1.2 ± 0.12	0.767 ± 0.057
CCCCCCCCCCCCc1ccc(S(=O)(=O)Nc2nncs2)cc1	1.03 ± 0.05	0.966 ± 0.037	1.16 ± 0.035	0.91 ± 0.016	0.981 ± 0.041	1.14 ± 0.18	1.21 ± 0.16	0.959 ± 0.12
Cc1cc(Nc2cc(N3CCN(C)CC3)nc(/C=C/c3ccccc3)n2)n[nH]1	0.88 ± 0.03	0.942 ± 0.061	0.678 ± 0.019	0.9085 ± 0.0035	1.06 ± 0.11	1.01 ± 0.21	1.23 ± 0.33	0.687 ± 0.28
CCN1CCN(Cc2ccc(-c3cc4c(N[C@H](C)c5ccccc5)ncnc4[nH]3)cc2)CC1	0.92 ± 0.15	0.999 ± 0.1	0.938 ± 0.0014	1.115 ± 0.0071	0.905 ± 0.011	0.852 ± 0.22	1.08 ± 0.085	1.24 ± 0.057
Cc1nc(Nc2ncc(C(=O)Nc3c(C)cccc3Cl)s2)cc(N2CCN(CCO)CC2)n1	0.774 ± 0.11	0.898 ± 0.13	1.01 ± 0.035	1.06 ± 0.071	0.54 ± 0.063	0.487 ± 0.031	0.706 ± 0.078	0.615 ± 0.07
CCCNC(=O)Nc1ccc(Oc2ncnc3cc(OC)c(OC)cc23)cc1Cl	1.15 ± 0.085	1.02 ± 0.03	1.15 ± 0.035	0.9145 ± 0.005	1.2 ± 0.085	1.11 ± 0.085	1.04 ± 0.042	0.975 ± 0.14
Cc1ccc([N+](=O)[O-])cc1S(=O)(=O)N(C)/N=C/c1cnc2ccc(Br)cn12	0.887 ± 0.097	1.07 ± 0.078	0.763 ± 0.23	1.13 ± 0.11	0.358 ± 0.074	0.239 ± 0.0014	0.155 ± 0.059	0.53 ± 0.24
CC1(C)CNc2cc(NC(=O)c3cccnc3NCc3ccncc3)ccc21 [Motesanib Diphosphate]	1.015 ± 0.0071	0.978 ± 0.074	1.08 ± 0.021	0.8805 ± 0.0021	1.14 ± 0.12	0.952 ± 0.17	1.19 ± 0.19	0.971 ± 0.11
CC[C@@H]1C(=O)N(C)c2cnc(Nc3ccc(C(=O)N[C@H]4CC[C@H](N5CCN(CC6CC6)CC5)CC4)cc3OC)nc2N1C(C)C [BI6727 (Volasertib)]	0.744 ± 0.32	0.894 ± 0.071	0.554 ± 0.18	0.995 ± 0.16	1.68 ± 0.18	1.98 ± 0.49	0.866 ± 0.0085	1.39 ± 0.27
C[C@@H](Oc1cc(-n2cnc3ccc(CN4CCN(C)CC4)cc32)sc1C(N)=O)c1ccccc1C(F)(F)F	0.905 ± 0.036	0.934 ± 0.033	0.782 ± 0.0057	1.05 ± 0.057	0.726 ± 0.15	0.565 ± 0.17	0.335 ± 0.045	0.941 ± 0.11
COc1cc(CCc2cc(NC(=O)c3ccc(N4CC(C)NC(C)C4)cc3)n[nH]2)cc(OC)c1 (stereo unspecified)	0.967 ± 0.1	0.951 ± 0.04	1.04 ± 0.058	1.07 ± 0.05	0.794 ± 0.042	0.718 ± 0.011	0.502 ± 0.34	0.93 ± 0.099
N#CC1(c2ccc(NC(=O)c3cccnc3NCc3ccncc3)cc2)CCCC1 [Apatinib (YN968D1)]	1.14 ± 0.042	1.025 ± 0.0071	1.22 ± 0.035	0.912 ± 0.0092	0.975 ± 0.064	1.095 ± 0.0071	0.727 ± 0.39	0.761 ± 0.32
O=C(NCCCNc1nc(Nc2cccc(NC(=O)N3CCCC3)c2)ncc1I)c1cccs1	0.966 ± 0.19	0.97 ± 0.21	0.817 ± 0.6	1.06 ± 0.14	0.81 ± 0.0057	0.882 ± 0.32	1.06 ± 1.1	1.06 ± 0.021
Cc1cccc(-c2[nH]c(C(C)(C)C)nc2-c2ccc3nccnc3c2)n1	1.14 ± 0.064	1.06 ± 0.14	1.17 ± 0.028	0.853 ± 0.043	1.1 ± 0.042	1.03 ± 0.12	1.03 ± 0.14	0.854 ± 0.17
Cc1ccc(-n2nc(C(C)(C)C)cc2NC(=O)Nc2ccc(OCCN3CCOCC3)c3ccccc23)cc1 [BIRB 796 (Doramapimod)]	1.15 ± 0.057	1.12 ± 0.17	1.06 ± 0.096	0.975 ± 0.064	0.984 ± 0.0028	1.05 ± 0.17	1.18 ± 0.22	1.07 ± 0.078
C[S+]([O-])c1ccc(-c2nc(-c3ccc(F)cc3)c(-c3ccncc3)[nH]2)cc1 (stereo unspecified)	0.99 ± 0.099	1.02 ± 0.028	1.11 ± 0.035	0.913 ± 0.0099	0.82 ± 0.16	0.884 ± 0.22	1.26 ± 0.38	0.935 ± 0.064
NC(=O)Nc1cc(-c2cccc(F)c2)sc1C(=O)N[C@H]1CCCNC1	0.645 ± 0.073	0.679 ± 0.04	0.293 ± 0.12	0.838 ± 0.13	0.667 ± 0.19	0.829 ± 0.15	0.436 ± 0.15	0.982 ± 0.14
Oc1cc(O)cc(/C=C/c2ccc(O)c(O)c2)c1 [Piceatannol]	1.12 ± 0.042	1.07 ± 0.057	1.19 ± 0.14	0.863 ± 0.0085	1.44 ± 0.15	1.66 ± 0.37	1.455 ± 0.0071	1.44 ± 0.12
S=C(NCc1ccc2c(c1)OCO2)N1CCN(c2ncnc3c2oc2ccccc23)CC1 [Amuvatinib (MP-470)]	0.997 ± 0.047	1.03 ± 0.091	1.15 ± 0.17	0.869 ± 0.013	1.07 ± 0.092	1.23 ± 0.057	1.13 ± 0.29	0.953 ± 0.12
COc1ncc(-c2ccc3nccc(-c4ccnnc4)c3c2)cc1NS(=O)(=O)c1ccc(F)cc1F	0.84 ± 0.018	0.944 ± 0.073	0.295 ± 0.026	1.09 ± 0.042	0.255 ± 0.054	0.238 ± 0.067	0.132 ± 0.021	0.558 ± 0.0092
CO[C@H]1C[C@@H]2CC[C@@H](C)[C@@](O)(O2)C(=O)C(=O)N2CCCC[C@H]2C(=O)O[C@H]([C@H](C)C[C@@H]2CC[C@@H](OC(=O)C(C)(CO)CO)[C@H](OC)C2)CC(=O)[C@H](C)/C=C(\C)[C@@H](O)[C@@H](OC)C(=O)[C@H](C)C[C@H](C)/C=C/C=C/C=C/1C [Temsirolimus (Torisel)]	1.135 ± 0.0071	1.115 ± 0.0071	1.125 ± 0.0071	0.934 ± 0.0028	1.08 ± 0.085	0.995 ± 0.078	1.165 ± 0.0071	0.951 ± 0.11
